Data from PubChem BioAssay (NCATS).
Results filed as inconclusive are left out. Active and inactive are the calls of the source. The call rests on the fitted dose curve; in most records, active means well fitted curve in the direction sought with a large enough effect; inconclusive means small, poorly fitted or top-dose-only effect, or another doubt; inactive means no such curve, though single readings can be large; an effect the other way counts as inactive or inconclusive.

Columns and labels:
[1] = qHTS of pediatric cancer cell lines to identify multiple opportunities for drug repurposing: Primary screen for NB-EBc1 cells (AID 1347095);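 further: plate controls were DMSO neutral control for no effect and bortezomib for full effect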
In short: (§1)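 500-1,000 cells/well; 5 h pre-incubation 37 °C/5% CO2; compound pinned; 48 h; CellTiter-Glo, 15 min RT; luminescence. MIPE 11-pt from 0.78 nM, NPC 8-pt from 0.59 nM final. Bortezomib 2.3 µM final as positive control.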

[2] = qHTS of pediatric cancer cell lines to identify multiple opportunities for drug repurposing: Primary screen for U-2 OS cells (AID 1347096);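 further: plate controls were DMSO wells for no effect and bortezomib positive control wells for full effect; nearly all actives have a fitted effect of over 50% in size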
In short: (§2)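 Cells (500-1,000/well) rested 5 h, then received compounds for 48 h; metabolically active cells were measured by CellTiter-Glo luminescence. Final concentrations spanned up to 46 µM (MIPE, 11-point) or 0.59 nM-46 µM (NPC, 8-point) in primary screens, 11-point in follow-ups.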

[3] = qHTS of pediatric cancer cell lines to identify multiple opportunities for drug repurposing: Primary screen for Saos-2 cells (AID 1347097); further: on the % scale 0 is the no-effect control and ±100 the full control effect; nearly all actives have a fitted effect of over 40% in size
In short: as §1

[4] = qHTS of pediatric cancer cell lines to identify multiple opportunities for drug repurposing: Primary screen for NB1643 cells (AID 1347099);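 further: plate controls were DMSO neutral control for no effect and bortezomib positive control for full effect; nearly all actives have a fitted effect of over 50% in size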
In short: as §1

[5] = qHTS of pediatric cancer cell lines to identify multiple opportunities for drug repurposing: Primary screen for LAN-5 cells (AID 1347100);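 further: plate controls were DMSO neutral control for no effect and bortezomib positive control for full effect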
In short: as §2

[6] = qHTS of pediatric cancer cell lines to identify multiple opportunities for drug repurposing: Primary screen for BT-12 cells (AID 1347101);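 further: plate controls were DMSO for no effect and bortezomib positive control for full effect; nearly all actives have a fitted effect of over 25% in size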
In short: as §2

[7] = qHTS of pediatric cancer cell lines to identify multiple opportunities for drug repurposing: Primary screen for Rh18 cells (AID 1347102); further: on the % scale 0 is the no-effect control and ±100 the full control effect; nearly all actives have a fitted effect of over 65% in size
In short: as §2

[8] = qHTS of pediatric cancer cell lines to identify multiple opportunities for drug repurposing: Primary screen for OHS-50 cells (AID 1347103);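 further: plate controls were DMSO neutral control for no effect and bortezomib positive control for full effect; nearly all actives have a fitted effect of over 40% in size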
In short: as §2

[9] = qHTS of pediatric cancer cell lines to identify multiple opportunities for drug repurposing: Primary screen for RD cells (AID 1347104);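 further: plate controls were DMSO for no effect and bortezomib for full effect; nearly all actives have a fitted effect of over 55% in size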
In short: as §1

[10] = qHTS of pediatric cancer cell lines to identify multiple opportunities for drug repurposing: Primary screen for SK-N-SH cells (AID 1347098);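 further: DMSO served as neutral control and bortezomib at 2.3 µM as positive control; on the % scale 0 is the no-effect control and ±100 the full control effect; nearly all actives have a fitted effect of over 65% in size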
In short: as §2

O=C(CCBr)N1CCN(C(=O)CCBr)CC1
inactive: outcome [1] | outcome [2] | outcome [3] | Potency [4] | outcome [5] | outcome [6] | outcome [7] | outcome [8] | outcome [9]

CC1(C)S[C@@H]2[C@H](NC(=O)C(C(=O)O)c3ccccc3)C(=O)N2[C@H]1C(=O)O (some centres not stated)
inactive: outcome [1] | outcome [2] | outcome [10] | Potency [4] | outcome [5] | outcome [6] | outcome [7] | outcome [8] | outcome [9]

COc1cc(C(=O)NCCCCCC(=O)O)cc(OC)c1OC
inactive: outcome [1] | outcome [2] | outcome [10] | Potency [4] | outcome [5] | outcome [6] | outcome [7] | outcome [8] | outcome [9]

CNc1c2c(nn1C)CCCC2
inactive: outcome [1] | outcome [2] | outcome [10] | Potency [4] | outcome [5] | outcome [6] | outcome [7] | outcome [8] | outcome [9]

N[C@@H](Cc1ccc(O)cc1)C(=O)O
inactive: activity change, negative = cytotoxic [1] 15% [at 9.22 µM] | activity change, negative = cytotoxic [2] 16.3% [at 9.22 µM] | activity change, negative = cytotoxic [10] 5.3% [at 11.4 µM] | activity change, negative = cytotoxic [4] 17.5% [at 9.22 µM] | activity change, negative = cytotoxic [5] 6.26% [at 9.22 µM] | activity change, negative = cytotoxic [6] 11.7% [at 11.5 µM] | activity change, negative = cytotoxic [7] 18.9% [at 9.22 µM] | activity change, negative = cytotoxic [8] 9.85% [at 11.5 µM] | activity change, negative = cytotoxic [9] 14.4% [at 9.22 µM]

OC(CCN1CCCC1)(c1ccccc1)C1CCCCC1 (configuration not stated)
inactive: outcome [1] | outcome [2] | outcome [10] | Potency [4] | outcome [5] | outcome [6] | outcome [7]

NC(N)=NS(=O)(=O)c1ccc(N)cc1
inactive: outcome [1] | outcome [2] | outcome [10] | Potency [4] | outcome [5] | outcome [6] | outcome [7] | outcome [8] | outcome [9]

O=C(O)CCC(=O)O
inactive: outcome [1] | outcome [2] | outcome [3] | Potency [4] | outcome [6] | outcome [7] | outcome [8] | outcome [9]

Nc1ncnc2c1ncn2[C@@H]1O[C@H](COP(=O)(O)O)[C@@H](O)[C@H]1O
inactive: outcome [1] | outcome [2] | outcome [10] | Potency [4] | outcome [5] | outcome [6] | outcome [7] | outcome [8] | outcome [9]

CCc1cccc(CC)c1NC(=O)CN(CC(=O)O)CC(=O)O
inactive: outcome [1] | outcome [2] | outcome [10] | Potency [4] | outcome [5] | outcome [6] | outcome [7] | outcome [8] | outcome [9]

NC(=O)NS(=O)(=O)c1ccc(N)cc1
inactive: outcome [1] | outcome [2] | outcome [10] | Potency [4] | outcome [5] | outcome [6] | outcome [7] | outcome [8]

CCOc1ccccc1O[C@H](c1ccccc1)[C@H]1CNCCO1
inactive: outcome [1] | outcome [2] | outcome [3] | Potency [4] | outcome [5] | outcome [6] | outcome [7] | outcome [9]

Nc1c2c(nc3c1CCC3)CCCC2
inactive: outcome [1] | outcome [2] | outcome [10] | Potency [4] | outcome [5] | outcome [6] | outcome [7] | outcome [8] | outcome [9]

COc1ccc(NS(=O)(=O)c2ccc(N)cc2)nn1
inactive: outcome [1] | outcome [2] | outcome [10] | Potency [4] | outcome [5] | outcome [6] | outcome [7] | outcome [8] | outcome [9]

COc1ccc(C(=O)NCc2ccc(OCCN(C)C)cc2)cc1OC
inactive: outcome [1] | outcome [2] | outcome [3] | Potency [4] | outcome [5] | outcome [6] | outcome [7] | outcome [8] | outcome [9]

CCN[C@H]1CN(CCCOC)S(=O)(=O)c2sc(S(N)(=O)=O)cc21
inactive: outcome [1] | outcome [2] | outcome [10] | Potency [4] | outcome [5] | outcome [6] | outcome [7] | outcome [8] | outcome [9]

OC[C@@H](O)[C@@H](O)[C@H](O)[C@H](O)CO
inactive: outcome [1] | outcome [2] | outcome [10] | Potency [4] | outcome [5] | outcome [6] | outcome [7] | outcome [8] | outcome [9]

O=S1(=O)OC(c2ccc(O)cc2)(c2ccc(O)cc2)c2ccccc21
inactive: outcome [1] | outcome [2] | outcome [10] | Potency [4] | outcome [5] | outcome [6] | outcome [7] | outcome [8]

NC(=O)CC[C@@H](N)C(=O)O
inactive: outcome [1] | outcome [2] | outcome [10] | Potency [4] | outcome [5] | outcome [6] | outcome [7] | outcome [8] | outcome [9]

CC(C)CCOC(=O)c1ccc(N(C)C)cc1
inactive: outcome [1] | outcome [2] | outcome [10] | Potency [4] | outcome [5] | outcome [6] | outcome [7] | outcome [8]

O=C1c2cccc(O)c2C(=O)c2c(O)cccc21
inactive: outcome [2] | outcome [3] | outcome [10] | outcome [6] | outcome [7] | outcome [8] | outcome [9]

CC(=O)N[C@@H](Cc1ccc(O)cc1)C(=O)O
inactive: outcome [1] | outcome [2] | outcome [10] | Potency [4] | outcome [5] | outcome [7] | outcome [8] | outcome [9]

O=C(O)Cc1cn(-c2ccccc2)nc1-c1ccc(Cl)cc1
inactive: outcome [1] | outcome [2] | Potency [4] | outcome [6] | outcome [7] | outcome [8] | outcome [9]

Cn1c([N+](=O)[O-])cnc1COC(N)=O
inactive: outcome [1] | outcome [2] | outcome [10] | Potency [4] | outcome [5] | outcome [6] | outcome [7] | outcome [8] | outcome [9]

CC(=O)Nc1ccccc1
inactive: outcome [1] | outcome [2] | outcome [10] | Potency [4] | outcome [5] | outcome [7] | outcome [8] | outcome [9]
